Source: PubChem
In the library only some 3.8% were active in any assay of this set; here they are far more common.
TIM10 inh: TIM10 yeast growth inhibition; hit rate 1.4% among 330,000; AID 463195; S. cerevisiae TIM10 strain growth, BacTiter-Glo luminescence, 24 h; inhibition, % at 10 µM;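 active = inhibition of 40% or more at the single tested concentration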;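 also: wild-type TIM10 isogenic control strain grown at permissive 25 °C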
PfHsp90 yeast 2: growth inhibition of yeast expressing Plasmodium Hsp90; S. cerevisiae expressing PfHsp90, BacTiter-Glo ATP, 48 h; yeast lacking PDR1 and PDR3 efflux regulators; inhibition, % at 9.4 µM; hit rate 0.32% among 310,000; AID 504621;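 active = every replicate shows inhibition above about 80%, whatever the replicate mean, limit read from the data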;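 also: 0% = DMSO neutral controls and 100% = 20 µM radicicol positive controls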
tim10-1 inh: growth inhibitors of tim10-1 mutant yeast; AID 463190; hit rate 2.2% among 330,000; S. cerevisiae tim10-1 ts strain growth, BacTiter-Glo, 24 h; inhibition, % at 20 µM;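 active = inhibition of at least 40%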;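 also: mutant grown at 25 °C; 0% = DMSO wells with yeast and 100% = wells holding no yeast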
B2AR ag: activates human beta-2 adrenergic receptor causing internalization; P07550; Am2.2-beta2AR cells, FAP receptor internalization, flow cytometry; response, % (no concentration beside the values); hit rate 0.43% among 340,000;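 active = response above a set limit, near 3 SD of response in nonfluorescent compounds, cut at about 42% in these data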
Target sequence (P07550 whole entry, looked up): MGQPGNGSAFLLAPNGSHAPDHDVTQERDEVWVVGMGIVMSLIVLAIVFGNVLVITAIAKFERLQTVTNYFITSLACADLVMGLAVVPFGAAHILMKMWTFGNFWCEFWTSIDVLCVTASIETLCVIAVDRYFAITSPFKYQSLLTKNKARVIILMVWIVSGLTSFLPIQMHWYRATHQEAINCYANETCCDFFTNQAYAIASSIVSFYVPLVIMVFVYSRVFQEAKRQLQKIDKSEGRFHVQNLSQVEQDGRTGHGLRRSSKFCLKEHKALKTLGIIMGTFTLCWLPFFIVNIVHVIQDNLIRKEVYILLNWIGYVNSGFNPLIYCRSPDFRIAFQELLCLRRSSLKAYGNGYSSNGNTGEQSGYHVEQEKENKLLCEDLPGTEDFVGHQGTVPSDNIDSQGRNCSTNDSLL
tim23-1 inh: inhibits growth of tim23-1 mutant yeast; inhibition, % at 20 µM; S. cerevisiae tim23-1 growth, BacTiter-Glo luminescence, 24 h; hit rate 1.3% among 330,000;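 active = growth inhibition of the mutant yeast at or above 50%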;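 also: temperature-sensitive mutant grown at 25 °C; plate controls were DMSO-treated mutant yeast for no effect and medium wells lacking yeast for full effect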
tim10-1 conf: tim10-1 yeast growth inhibition, confirmed; S. cerevisiae tim10-1 ts strain growth, BacTiter-Glo, 24 h; hit rate 56% among 7,400; inhibition, % at 20 µM; shares compounds with tim10-1 inh;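 active = inhibition of yeast growth at or above a set limit in either of two repeat tests at 20 µM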;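 also: tim10-1 mutant grown at permissive 25 °C to find synthetic lethal compounds; 0% = DMSO yeast wells and 100% = medium wells without yeast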
TIM10 conf: TIM10 yeast growth inhibition, confirmed; S. cerevisiae tim10 strain growth, BacTiter-Glo luminescence, 24 h; hit rate 63% among 4,600; inhibition, % at 10 µM; shares compounds with TIM10 inh;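 active = inhibition of yeast growth at or above a set limit in either of two replicates at 10 µM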;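 also: this counterscreen used the strain with wild-type TIM10; 0% = yeast with DMSO and 100% = medium wells lacking yeast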
tim23-1 conf: tim23-1 yeast growth inhibition, confirmed; shares compounds with tim23-1 inh; inhibition, % at 20 µM; hit rate 83% among 4,400; S. cerevisiae tim23-1 growth, BacTiter-Glo luminescence, 24 h;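 active = inhibition above about 39% in either of two replicate wells at 20 µM, limit read from the data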;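 also: temperature-sensitive tim23-1 mutant grown at 25 °C; 0% = DMSO wells with yeast and 100% = medium wells without yeast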
The depositor's hits bear a star.

How did COc1cc(/C=C2\COC/C(=C\c3ccc(O)c(OC)c3)C2=O)ccc1O do in these assays?
TIM10 inh: 67.0*; PfHsp90 yeast 2: -4.4; tim10-1 inh: 71.3*; B2AR ag: 27.9; tim23-1 inh: 68.6*; tim10-1 conf: 67.7*; TIM10 conf: 61.3*; tim23-1 conf: 81.8*

How did O=C1/C(=C/c2ccncc2)Cc2ccccc21 do in these assays?
TIM10 inh: 15.9; PfHsp90 yeast 2: 21.4; tim10-1 inh: 31.1; B2AR ag: -0.6; tim23-1 inh: 44.0

What do the screens show for `O=C(NC(Nc1nc2ccc([N+](=O)[O-])cc2s1)(C(F)(F)F)C(F)(F)F)c1ccccc1Cl`?
TIM10 inh: 66.0*; PfHsp90 yeast 2: 6.9; tim10-1 inh: 77.7*; B2AR ag: 13.0; tim23-1 inh: 71.4*; tim10-1 conf: 75.6*; TIM10 conf: 67.8*; tim23-1 conf: 86.0*

What do the screens show for `Cc1ccc(-n2ncc3c2CCCC3NC(=O)c2csnn2)cc1C` (stereo unspecified)?
TIM10 inh: 26.1; PfHsp90 yeast 2: -4.2; tim10-1 inh: 58.6*; B2AR ag: -3.9; tim23-1 inh: 51.8*; tim10-1 conf: 40.7*; tim23-1 conf: 43.5*

Results for COc1ccccc1N/C(=N/S(=O)(=O)c1ccc(C)cc1)c1ccccc1 ?
TIM10 inh: 28.0; PfHsp90 yeast 2: 3.0; tim10-1 inh: 31.0; B2AR ag: -2.9; tim23-1 inh: 26.5

What do the screens show for `O=C1C(C2=C(O)c3ccccc3C2=O)=Nc2ccccc21`?
TIM10 inh: 56.3*; PfHsp90 yeast 2: -1.1; tim10-1 inh: 50.6*; tim23-1 inh: 61.5*; tim10-1 conf: 19.1; TIM10 conf: 54.2*; tim23-1 conf: 73.0*

How did COc1ccc(CNCc2ccc3ccccc3c2)c(OC)c1 do in these assays?
TIM10 inh: 4.4; PfHsp90 yeast 2: -2.0; tim10-1 inh: 8.2; B2AR ag: 19.3; tim23-1 inh: 19.0

What do the screens show for `O=c1c(O)c(-c2cccs2)oc2ccc(Cl)cc12`?
TIM10 inh: 71.8*; PfHsp90 yeast 2: -6.9; tim10-1 inh: 41.6*; B2AR ag: -10.3; tim23-1 inh: 52.9*; tim10-1 conf: 32.4*; TIM10 conf: 59.1*; tim23-1 conf: 65.9*

Results for COC(=O)c1sc(-c2ccc(Cl)cc2)cc1N ?
TIM10 inh: 23.1; PfHsp90 yeast 2: -51.0; tim10-1 inh: 17.8; B2AR ag: 0.6; tim23-1 inh: 19.5

What do the screens show for `O=C(NC(=S)Nc1ccc2c(c1)OCCO2)c1cccc(Br)c1`?
TIM10 inh: 44.9*; PfHsp90 yeast 2: -31.6; tim10-1 inh: 45.4*; B2AR ag: -8.1; tim23-1 inh: 51.5*; tim10-1 conf: 21.2; TIM10 conf: -0.4; tim23-1 conf: 42.4*

Results for CCCCOc1ccc2ccccc2c1C=O ?
TIM10 inh: 28.7; PfHsp90 yeast 2: 2.4; tim10-1 inh: 26.8; B2AR ag: 1.5; tim23-1 inh: 44.9

How did Cc1[nH]n(-c2ccccc2)c(=O)c1Sc1ccc(Cl)cc1 do in these assays?
TIM10 inh: 19.3; PfHsp90 yeast 2: -8.3; tim10-1 inh: 13.5; B2AR ag: -10.6; tim23-1 inh: 20.8

What do the screens show for `N/C(Cc1ccc(Cl)cc1Cl)=N\OC(=O)Cc1ccccc1`?
TIM10 inh: 85.9*; PfHsp90 yeast 2: 16.9; tim10-1 inh: 52.2*; B2AR ag: 6.0; tim23-1 inh: 74.8*; tim10-1 conf: 22.6; TIM10 conf: 87.9*; tim23-1 conf: 61.0*

What do the screens show for `CC1(C)C(CSc2nc3ccccc3[nH]2)C1(Cl)Cl` (stereo unspecified)?
TIM10 inh: 34.7; PfHsp90 yeast 2: -3.6; tim10-1 inh: 45.4*; B2AR ag: -9.5; tim23-1 inh: 57.3*; tim10-1 conf: 24.6; tim23-1 conf: 60.1*

How did C=CCNc1nc(C(=O)OC(C)C(=O)c2ccc(C)cc2)cs1 (stereo unspecified) do in these assays?
TIM10 inh: -4.0; tim10-1 inh: -22.5; B2AR ag: 5.2; tim23-1 inh: 19.6

How did Cc1ccc(C(=O)OCn2ncc(Cl)c(Cl)c2=O)cc1 do in these assays?
TIM10 inh: 72.2*; PfHsp90 yeast 2: 95.8*; tim10-1 inh: 75.0*; B2AR ag: 61.6*; tim23-1 inh: 79.0*; tim10-1 conf: 77.7*; TIM10 conf: 69.9*; tim23-1 conf: 70.9*

Results for COc1ccc(NCc2nc3ccccc3n2CCOc2ccccc2)cc1 ?
TIM10 inh: 14.4; PfHsp90 yeast 2: -20.4; tim10-1 inh: 48.9*; B2AR ag: 9.6; tim23-1 inh: 77.3*; tim10-1 conf: 39.6*; tim23-1 conf: 81.0*

How did O=C(N/N=C\c1ccc([N+](=O)[O-])s1)c1cncc(Br)c1 do in these assays?
TIM10 inh: 54.6*; PfHsp90 yeast 2: 2.8; tim10-1 inh: 45.3*; B2AR ag: -3.8; tim23-1 inh: 68.7*; tim10-1 conf: 34.8*; TIM10 conf: 51.3*; tim23-1 conf: 69.1*

Results for CCC1=Nc2cc(C(=O)N3CCCCC3)ccc2Sc2ccc(C)cc21 ?
TIM10 inh: 8.1; PfHsp90 yeast 2: 3.0; tim10-1 inh: 7.8; B2AR ag: 31.3; tim23-1 inh: 8.4

How did CC(=O)Nc1ccc(NC(=O)c2ccc([N+](=O)[O-])cc2Cl)cc1 do in these assays?
TIM10 inh: 7.6; PfHsp90 yeast 2: -20.0; tim10-1 inh: -2.5; B2AR ag: -2.8; tim23-1 inh: -0.7

Results for COc1ccc(-c2cc3nc4n(c(=O)c3s2)CCC4)cc1 ?
TIM10 inh: 70.3*; PfHsp90 yeast 2: 26.0; tim10-1 inh: 57.7*; B2AR ag: 0.7; tim23-1 inh: 58.3*; tim10-1 conf: 53.7*; TIM10 conf: 75.8*; tim23-1 conf: 55.1*

What do the screens show for `O=C(CNc1ccc(Br)cc1)NC(=O)NC1CCCCC1`?
TIM10 inh: 26.4; PfHsp90 yeast 2: -21.4; tim10-1 inh: 48.1*; B2AR ag: -3.5; tim23-1 inh: 59.3*; tim10-1 conf: 36.8*; tim23-1 conf: 36.6

Results for CN(CCc1ccccc1)C(=O)c1ccc(NC(=O)Cc2ccc(NC(=O)C3CCCN(S(=O)(=O)c4cccc([N+](=O)[O-])c4)C3)cc2)cc1 (stereo unspecified) ?
PfHsp90 yeast 2: -2.5; B2AR ag: -1.8

Results for CCOc1ccccc1NC(=O)CCC(=O)Nc1nnc(C2CCCCC2)s1 ?
TIM10 inh: -2.4; PfHsp90 yeast 2: 1.4; tim10-1 inh: -0.4; B2AR ag: -6.3; tim23-1 inh: 3.5

Results for COc1cccc(CNC(=O)COC(=O)c2nc(Cl)c(Cl)c(Cl)c2Cl)c1 ?
TIM10 inh: 37.3; PfHsp90 yeast 2: -8.9; tim10-1 inh: 55.6*; B2AR ag: 6.2; tim23-1 inh: 60.3*; tim10-1 conf: 45.7*; tim23-1 conf: 57.0*
